Compound activity: PubChem, Johns Hopkins Ion Channel Center
This is a sample that favours compounds with a hit; in the whole collection about 1.6% have one here.
KCNQ2 inh – blocks the rat KCNQ2 potassium channel. O88943. CHO-K1 KCNQ2, FluxOR thallium flux, 20 min; stronger effect = lower value. B-score at 10 µM. 310,000 compounds, 1.1% hits. AID 2156;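 active means fluorescence ratio B-score at most minus 3 library SDs, with starting brightness B-score within 2 library SDs, cut at about -5.5 in these data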
KCNQ2 pot – enhances the rat KCNQ2 potassium channel. O88943. CHO-K1 KCNQ2, FluxOR thallium flux fluorescence; stronger effect = higher value. B-score at 10 µM. 310,000 compounds, 0.54% hits. AID 2239;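 active means fluorescence ratio B-score at least 3 SD of library B-scores, with initial fluorescence B-score within 3 of them, cut at about 5.3 in these data; same plate scores as AID 2156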;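 further: B-score of peak minus minimum over baseline fluorescence ratio after K+ and Tl+ stimulus; positive B-score means potentiation of KCNQ2 with more thallium influx and brighter signal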
Kir21 confirm – confirmation of mouse Kir2.1 potassium channel inhibitors | AID 2032 | shares compounds with KCNQ2 pot | Tl flux remaining, % of negative control (stronger effect = lower value), % at 10 µM | 2,300 compounds, 41% hits | Kir2.1-expressing cells, FluxOR thallium flux fluorescence; stronger effect = lower value;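 active means Primary-screen hit whose thallium flux fell at least 3 control SD below untreated wells in both duplicates, with normal baseline fluorescence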
HEK293 ctr – parental HEK293 activity in Kir2.1 inhibitor counter-screen; parental HEK293 cells, FluxOR thallium flux fluorescence; 0% = unstimulated blank wells; shares compounds with KCNQ2 pot; FluxOR signal as % of negative control (100 = no effect), % at 10 µM; 2,300 compounds, 19% hits;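 active means dye signal at least 3 control SD above or below untreated wells in both duplicates, raw fluorescence within 3, either direction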;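 further: percent is based on the flux ratio of peak minus minimum fluorescence over baseline F0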
CHO-K1 Tl ctr – parental CHO-K1 activity in KCNQ2 potentiator counter-screen; AID 2282; shares compounds with KCNQ2 pot; parental CHO-K1 cells, FluxOR thallium flux fluorescence; zero = vehicle mean+3SD, 100% = vehicle-minus-blank window; activity increase over 3SD of controls, % at 10 µM; 1,200 compounds, 43% hits;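 active means signal rise of at least 3 SD above the untreated control mean, in both duplicate wells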;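 further: counter screen of KCNQ2 potentiator hits so any rise reflects channel-independent effects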
KCNQ1 pot spec – human KCNQ1 counter-target activity of KCNQ2 potentiators; shares compounds with KCNQ2 pot; CHO KCNQ1 stable, FluxOR thallium flux fluorescence; beyond 3SD, as % of vehicle-control signal; activation over 3SD threshold, % at 10 µM; 1,200 compounds, 28% hits; AID 2283;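 active means fluorescence ratio rise of at least 3 SD of vehicle wells above their mean, in both replicate wells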
KCNQ2 pot conf – rat KCNQ2 channel potentiator confirmation; potentiation, less the hit threshold, % at 10 µM; AID 2287; CHO-KCNQ2 cells, FluxOR thallium flux fluorescence; 1,200 compounds, 68% hits; shares compounds with KCNQ2 pot;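 active means fluorescence ratio rising 3 SD or more over the vehicle control mean in both replicates, plus primary screen hit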;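 further: peak minus minimum thallium fluorescence divided by baseline after K/Tl stimulus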
Kir21 spec – tests whether KCNQ2 potentiators also affect mouse Kir2.1. shares compounds with KCNQ2 pot. HEK293 Kir2.1, FluxOR thallium flux fluorescence. activity over 3SD threshold, % at 10 µM. 1,200 compounds, 2% hits. AID 2345;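 active means fluorescence ratio rise of at least 3 SD above the vehicle-control mean, seen in both replicates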
KCNQ2 W236L pot – KCNQ2 potentiators acting on retigabine-insensitive rat KCNQ2 W236L mutant | AID 2558 | shares compounds with KCNQ2 pot | current increase over 3SD of negative controls (%), stronger effect = higher value, % at 25 µM | CHO KCNQ2-W236L, automated patch clamp current | 940 compounds, 10% hits;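 active means current increase at least 3 SD of the untreated controls above them in both duplicate recordings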
A number is an active result; ! = a repeat was not active.

How did CCn1nnnc1SCC(=O)NC1Cc2ccccc2C1 do in these assays?
KCNQ2 inh: inactive

What do the screens show for `Cc1cc(NS(=O)(=O)c2ccccc2)c(C)c(Cl)c1O`?
KCNQ2 inh: inactive; Kir21 confirm: 69.0%; HEK293 ctr: inactive

Results for Cc1cccc(-c2nc(CN3CCCC(C(=O)NC4CCCCC4)C3)c(C)o2)c1 (centres undefined) ?
KCNQ2 inh: inactive

How did COc1ccc(CCNc2nc3ccccc3n3cnnc23)cc1OC do in these assays?
KCNQ2 inh: inactive; KCNQ2 pot: inactive

What do the screens show for `NC(=NCCCCCCN=C(N)/N=C(\N)Nc1ccc(Cl)cc1)/N=C(\N)Nc1ccc(Cl)cc1`?
KCNQ2 inh: inactive; KCNQ2 pot: 7!; Kir21 confirm: inactive; HEK293 ctr: inactive; CHO-K1 Tl ctr: 3.9; KCNQ1 pot spec: inactive; KCNQ2 pot conf: 44; Kir21 spec: inactive

How did CSc1ccc(/C=N/NC(=O)c2cccs2)cc1 do in these assays?
KCNQ2 inh: inactive; KCNQ2 pot: 14; Kir21 confirm: inactive; HEK293 ctr: inactive; CHO-K1 Tl ctr: 11; KCNQ1 pot spec: inactive; KCNQ2 pot conf: inactive; Kir21 spec: inactive

How did O=C(O)c1ccc2c(c1)C(=O)N(c1ccc(Nc3ccccc3)cc1)C2=O do in these assays?
KCNQ2 inh: inactive; KCNQ2 pot: inactive

What do the screens show for `OC(CNCCc1ccccc1)COc1ccc(OCC(O)CNCCc2ccccc2)cc1` (centres undefined)?
KCNQ2 inh: inactive

How did Cc1ccc(N(CC(=O)NC2CCCC2)C(=O)CCC(=O)Nc2nc(C)cs2)cc1 do in these assays?
KCNQ2 inh: inactive

What do the screens show for `Cc1ccc(C(=O)NNc2ncnc3c2cnn3C)cc1`?
KCNQ2 inh: inactive

Results for COc1ccc(OC(C)C(=O)NCCC2=CCCCC2)cc1 (centres undefined) ?
KCNQ2 inh: inactive; Kir21 confirm: 48.0%; HEK293 ctr: inactive

Results for O=C(NC(=Nc1nc2ccccc2o1)NC(=O)c1ccccc1)c1ccccc1 ?
KCNQ2 inh: inactive

How did N#CC1=C(N)NC(SCC(=O)c2ccc(Cl)cc2)=C(C#N)C12CCCC2 do in these assays?
KCNQ2 inh: inactive

How did COc1ccc(Nc2c3c(nc4ccccc24)CCC3)cc1 do in these assays?
KCNQ2 inh: inactive; Kir21 confirm: 42.0%; HEK293 ctr: inactive

Results for CCc1ccc(NC(=O)Cc2c(C(=O)O)n(C)c3ccccc23)cc1 ?
KCNQ2 inh: inactive; KCNQ2 pot: inactive

Results for OC1CCN(c2c3c(nc4cc(-c5cccc(F)c5)nn24)CCCC3)CC1 ?
KCNQ2 inh: inactive

How did CCOc1ccc(/C=C/[N+](=O)[O-])c2ccccc12 do in these assays?
KCNQ2 inh: inactive; Kir21 confirm: inactive; HEK293 ctr: inactive

How did O=C(Nc1ccncc1)C1CC1c1ccccc1 (centres undefined) do in these assays?
KCNQ2 inh: inactive; KCNQ2 pot: inactive

What do the screens show for `CC(=O)Nc1ccc(NC(=O)c2ccc(COc3ccccc3Br)o2)cc1`?
KCNQ2 inh: inactive; KCNQ2 pot: inactive
